BAZ2B block = BAZ2B (human) inhibition. AID 504333. AlphaScreen BAZ2B-H3K14Ac peptide displacement. Q9UIF8. 360,000 compounds, 4.4% hits. Potency, µM (doses to about 114 µM), usual class: inhibitors; note: nearly all actives have a fitted effect of over 60% in size
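AlphaScreen displacement: compounds (up to 110uM) incubated 30 min at room temperature with a preformed 50 nM BAZ2B/50 nM biotinylated H3K14Ac peptide complex in PBS pH 7.4 with Tween-20. Donor and acceptor beads at 10 ug/mL final added, 20 min light-protected before reading.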
HP1b chromo inh = HP1-beta chromodomain-methylated histone interaction inhibition; P83916; AlphaScreen HP1-beta / biotin-H3K9me3 peptide binding; Potency, µM (doses to about 114 µM), most hits filed as inhibitors; 390,000 compounds, 0.56% hits; note: nearly all actives have a fitted effect of over 70% in size
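AlphaScreen: HP1-beta (50 nM) preformed 30 min with biotin-H3(1-18)K9me3 peptide (50 nM) in PBS pH 7.4, 0.01% Tween-20. Compound added for 30 min at RT, then streptavidin donor/nickel chelate acceptor beads (10 ug/mL) for 30 min.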
G9a block = G9a (human) methyltransferase inhibition | Q96KQ7 | G9a H3K9 monomethylation, AlphaScreen, 2 h | Potency, µM (series often up to 102 µM), actives largely listed as inhibitors | 350,000 compounds, 8.8% hits | AID 504332; note: nearly all actives have a fitted effect of over 75% in size
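Readings reflect AlphaScreen signal from monomethyl-H3K9 antibody detection. HMT at 20 nM; substrate b-H3K9 500 nM; cofactor SAM 20 uM; 2 h RT reaction; compounds tested as titrations in qHTS with 15 min preincubation.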
Sfp PPTase inh = blocks B. subtilis Sfp PPTase activity | Q9F4F7 | Biochemical Sfp PPTase activity, qHTS | Potency, µM, hits mostly inhibitors | 310,000 compounds, 3.5% hits;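 note: the enzyme is Sfp with the accession as filed and its product quenches rhodamine fluorescence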
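Step 1, compound plus 15 nM Sfp-PPTase, 15 min, room temperature. Step 2, add rhodamine-CoA (5 uM) and BHQ-2-YbbR (12.5 uM). Step 3, read 525/598 nm fluorescence at 0 and 30 min.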
ALOX12 inh = inhibitors of human 12S-lipoxygenase ALOX12 | P18054 | purified 12hLO, xylenol orange hydroperoxide absorbance | Potency, µM (series often up to 108 µM), hits mostly inhibitors | 580,000 compounds, 1.1% hits | AID 1671190
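Hydroperoxide product was detected by ferrous iron/xylenol orange as the 573 to 405 nm absorbance ratio. Arachidonic acid at 40 uM (final) was turned over for 30 min at room temperature by 150 nM human 12hLO, pH 7.0 Hepes buffer, after 15 min compound preincubation.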
JMJD2A Tudor = inhibitors of human JMJD2A Tudor domain; AlphaScreen JMJD2A-Tudor / H3K4me3 peptide binding; Potency, µM (top dose mostly 114 µM), usual class: inhibitors; 390,000 compounds, 4.4% hits; AID 504339; note: nearly all actives have a fitted effect of over 50% in size
A number is an active result; n = inactive; u = inconclusive; x = not tested or not shown; ! = not confirmed by another sample; [ ] = remark or other dose. A selection: hits, their analogues and other compounds. The true share with any hit is near 8.7%. Calls come from the whole dose curve; as a rule, active = well fitted curve in the direction sought with a large enough effect; inconclusive = small, poorly fitted or top-dose-only effect, or another doubt; inactive = no such curve, though single readings can be large; an effect the other way counts as inactive or inconclusive.

SMILES | BAZ2B block | HP1b chromo inh | G9a block | Sfp PPTase inh | ALOX12 inh | JMJD2A Tudor
CC(=O)N1CCc2cc(Br)cc(S(=O)(=O)NCCc3ccc(Cl)cc3)c21 | n | n | n | x | n | n
O=C(NCC1CCN(Cc2ccccn2)C1)Nc1ccccc1Cl (stereo not drawn) | x | x | x | x | n | x
O=C(CCc1cc2n(n1)CCCN(C(=O)CCc1ccsc1)C2)NC1CC1 | x | x | x | x | n | x
CCCCc1nc(NCCN2CCOCC2)c(C#N)c2c1CCCC2 | x | x | x | x | n | x
CCNC(=O)NCC(=O)N1CCCCCNC(=O)CC1c1ccccc1 (stereo not drawn) | x | x | x | x | n | x
Cc1ccc(NC(=O)C(=O)NN)cc1 | u | n | 50.1µM | n | n | n
CC(=O)c1cc(-c2ccccc2)n(CCC(=O)NC2CCC(C)CC2)c1C (stereo not drawn) | n | n | n | n | n | n
O=c1cc(-c2ccc(O)c(O)c2)oc2ccc3ccccc3c12 | u | n | 56.2µM | x | u | n
c1ccc(Nc2c(-c3c[nH]c4ccccc34)nc3ccccn23)cc1 | n | u | u | x | n | u
O=c1cc(/C=C/c2ccccc2)oc2c1ccc1ccccc12 | n | n | u | 79.4µM | n | n
CCN1C(=O)C2(CCN(C(=O)COC)CC2)c2ccccc21 | x | x | x | x | n | x
CN(C)c1cccc(C(=O)NNC(=S)NC2CC3CCC2C3)c1 (stereo not drawn) | n | u | 50.1µM | n | n | u
CNC(=O)[C@@H]1CNC[C@H]1c1nc(C)no1 | x | x | x | x | n | x
Cc1nnc(SCc2nc3sc(C(=O)O)c(C)c3c(=O)[nH]2)s1 | n | n | x | n | n | 31.6µM
CCOC1=C/C(=C/c2c(N)n3nc(-c4ccccc4)sc3nc2=O)C=CC1=O | 40µM | n | 40µM | n | u | n
COc1ccc2c(c1)nc(SCC(C)O)n2C (stereo not drawn) | n | n | n | n | n | n
CCOC(=O)C1(Cc2cccc(C(F)(F)F)c2)CCN(Cc2cn(CC)nc2C)CC1 | x | x | x | x | n | x
O=C(CCNC(=O)C1CCCC1)NC1CCCCCC1 | x | x | x | x | n | x
Cc1cc(C(=O)Nc2ccccc2C#N)cs1 | x | x | x | x | n | x
CC(=O)Nc1ccc(NC(=O)CSc2ccc(C(F)(F)F)cc2[N+](=O)[O-])cc1 | n | n | 45µM | n | n | n
Cc1ccc(NC(=S)N(CCCN2CCOCC2)Cc2ccco2)cc1Cl | n | n | n | n | n | n
CCOC(=O)C(Cc1ccc(NC(=O)/C(=C/c2ccc(OC(C)=O)cc2)NC(C)=O)cc1)N1C(=O)c2ccccc2C1=O (stereo not drawn) | n | n | n | n | n | 89µM
CCOc1cc(N2CCOCC2)c(OCC)cc1NC(=O)CN1CCN(Cc2ccc3c(c2)OCO3)CC1 | n | n | n[12.7 µM] | n | n | n
O=C1CCC(=O)N1c1ccc(-c2nc3sc4c(c3c(=O)o2)CCC4)cc1 | n | n | n[12.7 µM] | n | n | n
O=C(Cc1nc2ccccc2[nH]1)c1cccc([N+](=O)[O-])c1 | u | n | x | 14µM | n | u
SMILES | BAZ2B block | HP1b chromo inh | G9a block | Sfp PPTase inh | ALOX12 inh | JMJD2A Tudor
Cc1nc2sc(C)c(C)c2c(=O)o1 | n | n | u | 20µM | n | n
COc1cccc(Nc2ccccc2C(=O)O)c1 | u | n | 40µM | n | n | n
O=C(c1ccccc1)[C@@H]1[C@@H](C(=O)c2ccco2)[C@@]2(C(=O)Nc3ccccc32)[C@H]2c3ccccc3C=CN12 | x | x | x | x | 14.1µM | x
CC(=O)n1cc(Nc2ccccc2C(=O)O)c2ccccc21 | n | n | 40µM | n | u | n
C#CCOCCOCCOCCNc1nc(N2CCN(C(=O)C([C@@H](C)CC)n3cc(C(N)COC(=O)C(F)(F)F)nn3)CC2)nc(N2CCN(C(=O)[C@H](CCC(=O)O)n3cc(C(N)CC(C)C)nn3)CC2)n1 (stereo partly drawn) | x | n | x | x | n | 63µM
CNC(=O)CCC[C@H]1NC[C@@H]2CC1CN(Cc1ccccc1)C2 | x | x | x | x | 8.9µM | x
CN1CCc2c(sc(NC(=O)CS(=O)(=O)c3ccc(F)cc3)c2C(N)=O)C1 | n | n | 50.1µM | x | n | n
CC1(C)CC(=O)C=C(Nc2cccc(F)c2)C1 | n | n | n | n | n | u
COc1cccc(CN2CCC(C(=O)Nc3ccc(-c4cccc(C)c4)cc3)CC2)c1O | u | n | 20µM | u | u | u
Cc1cc(S(=O)(=O)N[C@@H]2CCOC[C@H]2Oc2ccccn2)c(C)s1 | x | x | x | x | n | x
Cc1nc(-c2ccccn2)nc(SCC(=O)N2CCOCC2)c1Cl | n | n | 20µM | 16µM | n | n
O=C1NC[C@@H]2CCCN2C1=O | x | x | x | x | n | x
Cc1[nH]c(=S)sc1Cc1ccc(F)cc1 | n | n | 2µM | n | u | 39.8µM
Cc1ccc(CN2C(=O)C[C@@H](NS(=O)(=O)c3ccc4ccccc4c3)C/C=C\C2c2ccc(C)cc2)cc1 (stereo partly drawn) | x | x | 6.3µM | n | x | x
COCc1cc(=O)n(CC(=O)Nc2ccc(C(C)C)cc2)c(N2CCOCC2)n1 | x | x | x | x | n | x
CCOc1ccc(N/C(C)=C/C(=O)c2ccc(C)o2)cc1 | u | n | 50.1µM | n | u | n
O=C(/C=C/c1ccc(O)cc1)c1ccccc1O | x | x | u | n | x | x
O=C(O)C1CC(=O)N(C2CC2)C1c1ccccc1 (stereo not drawn) | x | x | x | x | n | x
O=C1C=C(Nc2ccc(O)cc2)C(=O)c2ccccc21 | 28.2µM | n | x | n | n | u
CCCN1C(=O)c2ccc(C(=O)NCc3ccco3)cc2C1=O | n | n | n[12.7 µM] | 45µM | u | n
Cc1cc(Nc2ccc(C(C)C)cc2)nc(-n2nc(C)cc2C)n1 | n | n | n | x | n | u
Cc1cccc(NC(=O)CN2C(=O)N/C(=C/c3ccc(-c4cccc(C(=O)O)c4C)o3)C2=O)c1 | u | n | u | 32µM | u | n
Cc1ccc(-c2nc(SCC(=O)NCC3CCCO3)c3c(=O)n(C)c(=O)n(C)c3n2)cc1 (stereo not drawn) | n | n | n | x | n | n
O=C1CC2CCCC(C1)N2C(=O)c1cncc(Br)c1 | x | x | x | x | n | x
O=C(O)c1cccc(N2C(=O)C=CC2=O)c1 | x | x | x | x | n | x
SMILES | BAZ2B block | HP1b chromo inh | G9a block | Sfp PPTase inh | ALOX12 inh | JMJD2A Tudor
Cc1ccc2nc(NC(=O)C3CC(=O)N(Cc4ccco4)C3)sc2c1 (stereo not drawn) | n | n | n | n | n | n
C#CCOCCOCCOCCNc1nc(N2CCN(C(=O)CCCCCCCCCCNC(=O)[C@H](CCCCN)n3cc(CCO)nn3)CC2)nc(N2CCN(C(=O)CCCCCCCCCCNC(=O)[C@H](CCCCN)n3cc(CCCC(=O)O)nn3)CC2)n1 | n | n | n[2.33 µM] | x | u | n
COc1ccc(NC(=O)CN2CCc3ccccc3C2)cc1S(=O)(=O)N1CCOCC1 | n | n | n | n | n | n
CC(Sc1nnc(-c2ccccc2F)n1C(C)C)C(=O)Nc1nccs1 (stereo not drawn) | x | x | x | x | n | x
CC(=O)c1ccc(N2CCN(CC(O)COC(c3ccccc3)c3ccccc3)CC2)cc1 (stereo not drawn) | 18µM | 22µM | 20µM | u | u | 10µM
Cc1cccc(-n2c(O)c(C=Nc3ccccc3)c3ccccc3c2=O)n1 | n | u | u | n | u | 11µM
CC(C)c1ccc2c(c1)C(c1cccs1)=NNC(c1ccncc1)=N2 | u | n | 28µM | n | n | n
